# Assay outcomes (PubChem BioAssay)
# Hits are enriched below; roughly 4.5% of the tested compounds scored in any of these assays.
# hcDAF12 agonist – H. contortus DAF-12 activation, primary screen. HEK293 hcDAF-12 lit1-tk-luc reporter, luminescence; 0% DMSO, 100% Δ7-dafachronic acid. activation, % at 6.8 µM. hit rate 1.4% among 370,000. AID 652067;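 active means activation above the mean of all tested compounds plus 3 SD, cut at about 5.5% in these data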;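 further: 100% = response to 3 µM Δ7-dafachronic acid high control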
# GAA850 FXN act – frataxin GAA850 promoter activation; AID 540364; activation, % at 6 µM; HEK293 lucGAA850 FXN promoter luciferase reporter, 24 h; percent of 10 µM SAHA response; hit rate 0.56% among 360,000;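 active means activation above the average of all compounds screened plus 3 SD, cutoff fixed separately per campaign, cut at about 7.5% in these data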;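 further: 0% = DMSO wells and 100% = 10 µM SAHA wells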
# hgDAF-12 ag – activates the H. glycines DAF-12 receptor ligand-binding domain | activation, % at 6.8 µM | HEK293 GAL4-hgDAF12 UAS-luciferase reporter, agonist luminescence; normalized to butyrate control | AID 687014 | hit rate 1.8% among 370,000;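 active means activation above a cutoff set at the mean of all screened compounds plus 3 SD, cut at about 10% in these data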;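 further: 0% = DMSO wells and 100% = sodium butyrate wells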
# DAX1 inh-1 – inhibitors of human orphan nuclear receptor DAX1 (NR0B1) | HEK293 Gal4-DAX1 luciferase reporter, luminescence | hit rate 0.99% among 340,000 | inhibition, % at 6.75 µM;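 active means inhibition above the mean over all tested compounds plus 3 SD, cut at about 4.2% in these data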;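 further: 0% = DAX1-transfected cells with DMSO and 100% = empty-vector control cells with DMSO; inhibition shows as a rise in luminescence from relieved DAX1 repression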
# Target sequence (P51843 207-470 limits assumed): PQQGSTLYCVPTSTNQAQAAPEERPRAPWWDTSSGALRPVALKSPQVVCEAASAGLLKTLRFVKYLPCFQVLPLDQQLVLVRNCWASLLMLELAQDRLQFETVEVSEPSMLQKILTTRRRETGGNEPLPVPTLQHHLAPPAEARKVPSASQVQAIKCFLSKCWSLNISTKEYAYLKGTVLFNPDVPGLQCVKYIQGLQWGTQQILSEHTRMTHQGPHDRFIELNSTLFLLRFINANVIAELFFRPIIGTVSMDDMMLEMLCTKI
# ssDAF12 agonist – activates DAF-12 receptor from parasite S. stercoralis. HEK293 ssDAF-12/GRIP1 lit1-tk-luc reporter, luminescence; % of 3 µM dafachronic acid response. activation, % at 6.8 µM. hit rate 1% among 370,000. AID 652126;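 active means activation above the mean over all tested compounds plus 3 SD, cut at about 0.9% in these data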;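 further: 0% = DMSO-only wells and 100% = 3 µM delta7-dafachronic acid wells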
# DAX1 inh-2 – blocks DAX1 repression of SF-1 activated StAR promoter; inhibition, % at 6.8 µM; HEK293T StAR-luciferase reporter, SF-1/DAX-1 repression relief; hit rate 1.1% among 370,000;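 active means inhibition above the mean over all tested compounds plus 3 SD, cut at about 3.6% in these data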;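 further: 0% = DAX-1 cells with DMSO and 100% = cells lacking DAX-1 with DMSO; higher inhibition means more luminescence from relief of DAX-1 repression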
# * marks the source's active call; other numbers are inactive results; nt = no result shown.
SMILES,hcDAF12 agonist,GAA850 FXN act,hgDAF-12 ag,DAX1 inh-1,ssDAF12 agonist,DAX1 inh-2
CCOC(=O)c1sc(NC(C)=O)cc1C,0,-3,2,-1,-1,0
Cc1cc(C)n2nc(S(=O)(=O)N(CC(C)C)CC(C)C)nc2n1,-1,0,0,1,1.0*,1
O=C(N/N=C/c1ccccc1)c1ccco1,2,3,8,5.8*,-1,1
O=C(Nc1nnc(SCc2ccccc2)s1)C1=COCCO1,3,2,4,0,0,2
O=c1c2cc3cc(Cl)ccc3nc2ncn1Cc1ccc(Oc2ccccc2)cc1,5.9*,nt,-1,nt,-1,-1
O=C1N(c2ccccc2)CCN1c1ccccc1,5,4,11*,4,0,2
Cc1ccc(NC(=O)C2CC(=O)Nc3nncn32)cc1 (stereo unspecified),2,-3,3,0,8.3*,0
COc1ccccc1-c1nnc(SC/C(O)=C(\C#N)c2nc3ccccc3[nH]2)n1C1CCCCC1,2,1,-1,1,-1,1
Cn1c(COc2ccc(Cl)cc2)nnc1SCC(=O)NC1CCCC1,0,2,-1,-1,-1,0
CC1CCCCN1Cc1c(O)ccc2c(=O)c(-c3ccc(Cl)cc3)coc12 (stereo unspecified),5.8*,4,1,1,0,0
COc1cc(CNc2cccc(F)c2)cc(Br)c1O,2,4,1,0,1.5*,0
O=C1OCc2cc(NC(=O)C3CCCO3)ccc21 (stereo unspecified),5.8*,1,4,-1,-1,0
Cc1ccc(C2CCC3(CCC(=O)N3CCOC(=O)Nc3ccc(Br)cc3)CC2)cc1 (stereo unspecified),-1,nt,1,nt,-1,0
OCC(O)/C=N/Nc1nc2ccccc2s1 (stereo unspecified),4,2,4,0,-1,0
O=C1CC(c2ccc3c(c2)OCCO3)Oc2ccccc21 (stereo unspecified),4,4,6,1,0,1
CC(C)NC(=O)COc1cccc2ccccc12,-1,1,-2,2,-2,0
COc1ccccc1NC(=O)CN(c1ccc(C23CC4CC(CC(C4)C2)C3)cc1)S(C)(=O)=O,-1,9.4*,1,1,-1,-1
COc1ccc(C(=O)OCC(=O)c2c[nH]c3ccccc23)c(OC)c1,5,3,7,0,1.7*,-2
Fc1ccc(F)c(Cn2ccc3ccc(-c4ccc5ccn(Cc6cc(F)ccc6F)c5c4)cc32)c1,0,nt,-1,nt,0,-1
Cc1noc(C)c1C(=O)Nc1cccc(S(=O)(=O)N2CCCCC2)c1,-1,2,-2,0,-1,-1
CC(C)=NNc1ncnc2nc[nH]c12,0,8,5,6.3*,0,4
O=C(N[C@H]1C[C@@H]2O[C@@H](CO)CC[C@@H]2O[C@@H]1CCc1ccc(-c2cccnc2)cc1)c1cccc(F)c1,-2,nt,0,nt,-1,0
OC(Cc1cccnc1)c1ccccc1 (stereo unspecified),0,2,-2,0,-1,0
O=C(OCC(=O)N1CCc2ccccc21)c1ccccc1F,4,0,2,0,0,2
O=C(CCNc1cccc(Cl)c1)c1cccs1,3,2,5,-1,1.4*,1
SMILES,hcDAF12 agonist,GAA850 FXN act,hgDAF-12 ag,DAX1 inh-1,ssDAF12 agonist,DAX1 inh-2
Cc1cccc(OCC(=O)N/N=C/c2ccc3c(c2)OCO3)c1,0,0,1,-1,1.2*,0
CCNC(=O)c1sc(=S)n(-c2ccc(C)cc2)c1N,-2,2,0,2,-2,-1
Brc1ccc(/C=N/Nc2nc3ccccc3o2)cc1,5.9*,6,12*,4,1.9*,1
CC(C)CNC(=O)OCc1cn(Cc2cccc(C(F)(F)F)c2)nn1,0,nt,-4,nt,0,1
CC1CC(Nc2ccccc2N)=CC(=O)O1 (stereo unspecified),5.8*,4,10,3,0,2
O=C(Cn1cc(C(F)(F)F)ccc1=O)N1CCc2ccccc2C1,-2,2,2,1,1.0*,2
Cn1c2ccccc2c2nnc(SCCN3CCOCC3)nc21,6.3*,4,3,0,0,0
